From the supplement of paper PMC9023506
Where a name gives a salt, the structure may show the parent alone.

tested on: Danio rerio larvae (5 dpf); test: optomotor response to green moving lines, difference vs DMSO (percentage points (treated minus DMSO)); higher = more of the behaviour than the DMSO vehicle control; conditions: 10 µM; exposure time: 3 h pre-incubation + 3 h imaging
Experimental: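 5-dpf wild-type zebrafish larvae were imaged in 96-well plates. They were treated with 190 Tocris FDA-approved drugs at 10 µM (1 µl/ml DMSO) for 3 h before and 3 h during imaging at 28.5 °C, 48 larvae per drug. Automated image analysis gave % time moving and optomotor responses. Values are drug group mean minus DMSO vehicle mean (n=844), in percentage points, for 10 behaviours.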

SMILES	optomotor response to green moving lines
CC(O)(CS(=O)(=O)c1ccc(F)cc1)C(=O)Nc1ccc(C#N)c(C(F)(F)F)c1 (stereo unspecified) [Bicalutamide]	1.12
C=C1C[C@@H]2[C@H](CC[C@]3(C)C(=O)CC[C@@H]23)[C@@]2(C)C=CC(=O)C=C12 [Exemestane]	9.98
N[C@@H]1C[C@H]1c1ccccc1 [Tranylcypromine hydrochloride]	0.888
CC[C@@H](C(N)=O)N1CCCC1=O [Levetiracetam]	4.63
CCN(C)C(=O)Oc1cccc([C@H](C)N(C)C)c1 [Rivastigmine tartrate]	-8.15
CC(C)C[C@H]1C(=O)N2CCC[C@H]2[C@]2(O)O[C@](NC(=O)[C@@H]3C=C4c5cccc6[nH]c(Br)c(c56)C[C@H]4N(C)C3)(C(C)C)C(=O)N12 [Bromocriptine mesylate]	-20.3
COc1ccc(C(CN(C)C)C2(O)CCCCC2)cc1 (stereo unspecified) [Venlafaxine hydrochloride]	1.84
COc1cc2c(cc1OC)C1CC(=O)C(CC(C)C)CN1CC2 (stereo unspecified) [Tetrabenazine]	-9.74
C=CCN1C[C@H](C(=O)N(CCCN(C)C)C(=O)NCC)C[C@@H]2c3cccc4[nH]cc(c34)C[C@H]21 [Cabergoline]	-10.2
O=c1[nH]c2ccccc2n1C1CCN(CCCC(c2ccc(F)cc2)c2ccc(F)cc2)CC1 [Pimozide]	-16.3
CN1C[C@H](C(=O)N[C@]2(C)O[C@@]3(O)[C@@H]4CCCN4C(=O)[C@H](Cc4ccccc4)N3C2=O)C[C@@H]2c3cccc4[nH]cc(c34)C[C@H]21 [Dihydroergotamine mesylate]	16.2
